Bioassay records from PubChem.
Only some compounds are listed: those with a hit (about 5.1% of all), similar ones and a draw of the others.
RAM network inh = blocks the yeast RAM network. S. cerevisiae dse1pr::URA3 reporter, 5-FOA growth OD615, 2 d; analog-sensitive cbk1-as2 kinase mutant strain. 190,000 compounds, 1.8% hits. inhibition, % at 50 µM. AID 868;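 active = inhibition above a set limit, 3 SD over mean compound inhibition, cut at about 8.4% in these data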;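 also: inhibition rescues growth on 5-FOA so higher OD means more RAM inhibition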
ROMK mod = modulates human ROMK potassium channel activity | 130,000 compounds, 2% hits | B-score at 10 µM | Tet-inducible ROMK, thallium flux fluorescence; actives lie on both sides;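 active = signal ratio slope over the read window, or its plate-corrected B-score, at least 3 SD from the plate mean, either direction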;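 also: B-score of the F/F0 ratio slope over 7 to 12 s after thallium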
KCC2 mod = modulators of human KCC2 chloride dependent transport. Q9H2X9. B-score of Tl+ flux slope (higher = more flux/activation; lower = inhibition) at 10 µM. 190,000 compounds, 2.2% hits. KCC2 cells, thallium flux FluoZin-2 fluorescence;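 active = thallium flux slope and its plate-corrected score both differing from the plate sample mean at a set confidence after two filtering rounds, in either direction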;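 also: slope of fluorescence scaled to starting intensity during 10 to 20 s after thallium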
Target sequence (Q9H2X9 whole entry, looked up): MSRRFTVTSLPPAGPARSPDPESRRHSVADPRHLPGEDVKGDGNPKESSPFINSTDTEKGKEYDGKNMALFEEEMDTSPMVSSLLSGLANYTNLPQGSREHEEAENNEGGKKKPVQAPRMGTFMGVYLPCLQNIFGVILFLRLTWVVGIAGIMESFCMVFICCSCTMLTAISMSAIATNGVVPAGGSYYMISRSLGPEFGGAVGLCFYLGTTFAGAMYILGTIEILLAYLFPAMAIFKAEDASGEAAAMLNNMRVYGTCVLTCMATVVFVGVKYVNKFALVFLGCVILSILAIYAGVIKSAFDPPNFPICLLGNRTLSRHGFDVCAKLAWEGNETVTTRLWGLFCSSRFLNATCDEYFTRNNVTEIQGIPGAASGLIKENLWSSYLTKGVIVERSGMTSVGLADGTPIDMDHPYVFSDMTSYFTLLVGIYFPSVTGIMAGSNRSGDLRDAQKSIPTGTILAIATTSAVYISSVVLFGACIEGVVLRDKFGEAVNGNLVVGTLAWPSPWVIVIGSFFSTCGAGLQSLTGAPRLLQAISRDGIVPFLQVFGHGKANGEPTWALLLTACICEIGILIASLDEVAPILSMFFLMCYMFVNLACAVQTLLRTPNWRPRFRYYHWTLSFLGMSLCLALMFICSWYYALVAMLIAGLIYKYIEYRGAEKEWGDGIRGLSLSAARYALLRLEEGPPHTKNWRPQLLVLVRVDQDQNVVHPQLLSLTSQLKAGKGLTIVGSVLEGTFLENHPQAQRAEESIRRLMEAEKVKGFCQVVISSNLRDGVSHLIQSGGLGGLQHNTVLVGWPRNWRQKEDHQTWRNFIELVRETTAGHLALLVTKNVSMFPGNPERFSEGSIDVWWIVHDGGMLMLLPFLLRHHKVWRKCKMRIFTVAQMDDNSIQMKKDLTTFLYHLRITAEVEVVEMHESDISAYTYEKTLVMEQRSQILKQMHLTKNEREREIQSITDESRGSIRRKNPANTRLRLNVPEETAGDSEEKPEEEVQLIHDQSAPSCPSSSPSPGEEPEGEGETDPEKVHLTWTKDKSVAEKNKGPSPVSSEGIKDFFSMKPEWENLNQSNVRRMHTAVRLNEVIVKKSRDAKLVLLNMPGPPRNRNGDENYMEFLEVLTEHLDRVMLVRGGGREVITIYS
S1P4 agonist = activates the human S1P4 receptor; O95977; S1P4-expressing cell line, agonist reporter assay; activation, % at 4.98 µM; 220,000 compounds, 0.35% hits; in the data active = activation above about 11%
S1P3 antag = antagonists of human S1P3 receptor | Q99500 | CHO S1P3 NFAT-BLA reporter, FRET fluorescence, antagonist mode | inhibition, % at 4.98 µM | 170,000 compounds, 0.27% hits | AID 485;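 active = inhibition above the plate cutoff, the mean inhibition of test wells on that plate plus 3 SD, cut at about 28% in these data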;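 also: cells challenged with S1P at its EC80 of 0.8 µM; blue over green emission ratio from cleaved BLA substrate after 4 h stimulation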
S1P4 antagonist = blocks the human S1P4 receptor. O95977. S1P4-expressing cells, antagonist mode, reporter read-out. inhibition, % at 4.98 µM. 220,000 compounds, 0.26% hits. AID 1510; in the data active = inhibition above about 29%
KCC2 secondary = confirmation of human KCC2 transport modulators; shares compounds with KCC2 mod; HEK293-KCC2, thallium flux, FluoZin2 fluorescence; stronger effect = higher value; normalised thallium flux (F/F0 slope) at 10 µM; 3,700 compounds, 15% hits; AID 1713;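 active = thallium flux slope above the same plate's solvent-only control mean plus 3 SD; inconclusive = the two replicate wells disagree; inactive = no significant difference from solvent-only control wells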
KCC2 bumet counter = bumetanide-insensitive thallium flux in KCC2 cells with ouabain, counter-screen; normalized thallium flux at 10 µM; HEK293-KCC2 + bumetanide/ouabain, thallium flux FluoZin2; stronger effect = higher value; shares compounds with KCC2 mod; 3,700 compounds, 49% hits;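 active = thallium entry rate above the same plate's blocked-transporter control wells by more than 3 SD; inconclusive = the two repeat wells disagree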;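 also: raw slope of fluorescence over initial fluorescence between 10 and 20 s after thallium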
KCC2 sec2 = KCC2 (human) modulation, second secondary assay; AID 1715; HEK293-KCC2, thallium flux FluoZin2 fluorescence; actives lie on both sides; F/F0 rise rate, 10–20 s post-thallium; normalized thallium flux at 10 µM; shares compounds with KCC2 mod; 3,700 compounds, 23% hits;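 active = thallium flux slope more than 3 SD above or below the plate's solvent-only control mean, mostly below; inconclusive = the two repeat wells disagreed; inactive = no significant shift from solvent-only controls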
HEK counter1 = parental HEK flux effect, counter-screen. shares compounds with KCC2 mod. HEK293 parental cells, thallium flux FluoZin2, ouabain; baseline-ratio fluorescence slope, 10–20 s after thallium. thallium flux rate (normalised fluorescence) at 10 µM. 3,700 compounds, 46% hits. AID 1716;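 active = thallium flux rate significantly above the same plate's solvent-only control wells, beyond their mean plus 3 SD; inconclusive = the two replicate wells gave conflicting results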
KCC2 ouabain = KCC2 (human) modulation, ouabain retest. shares compounds with KCC2 mod. 3,700 compounds, 48% hits. HEK293-KCC2, thallium flux FluoZin2 fluorescence; bidirectional: low = inhibitor, high = activator. raw Tl+ flux slope (below DMSO = inhibition, above = activation) at 10 µM;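 active = thallium flux slope beyond 3 SD from same-plate DMSO control mean in most replicates, usually higher, sometimes lower; inconclusive = repeat tests gave conflicting results; inactive = no significant difference from controls in most replicates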;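 also: slope of initial-normalized fluorescence between seconds 10 and 20 after thallium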
HEK293 Tl flux2 = counter-screen for KCC2 modulators: effect in parental HEK293 cells; shares compounds with KCC2 mod; thallium flux FluoZin-2 fluorescence slope; thallium flux slope at 10 µM; 3,700 compounds, 33% hits;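 active = thallium flux slope above the same plate's solvent-control mean plus 3 SD in both duplicate wells; inconclusive = duplicate wells that disagreed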;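 also: run without ouabain in cells lacking the KCC2 cotransporter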
Each line names hits and unclear results; the compound was inactive in the other large screens (follow-up assays come after a bar, where shown).

COc1ccc2nc(NC(=S)NC(=O)c3ccco3)sc2c1	KCC2 mod 80.2 | KCC2 secondary 0.0302 | KCC2 bumet counter 0.143 | KCC2 sec2 0.0301 | HEK counter1 0.0746 | KCC2 ouabain 0.0974 | HEK293 Tl flux2 0.0386
O=C(Nc1ccc(F)cc1F)c1c(C(F)(F)F)ccnc1Oc1cccc(C(F)(F)F)c1	none (no result: RAM network inh, ROMK mod)
CCc1[nH]c(=O)c(C#N)c2c1CCCC2	none (no result: ROMK mod, S1P3 antag)
Cc1ccc(NC(=S)NC(=O)c2ccc(Br)o2)c(C)c1	KCC2 mod 54.7 | KCC2 secondary 0.0212 | KCC2 bumet counter 0.132 | KCC2 sec2 0.0437 | HEK counter1 0.0689 | KCC2 ouabain 0.114 | HEK293 Tl flux2 0.0181
Cc1onc(-c2ccccc2)c1C(=O)Nc1sc2c(c1C#N)CCC2	none (no result: ROMK mod)
CC(/C=C/c1ccccc1)=N/NC(=O)c1cccc(Br)c1	KCC2 mod 11 | KCC2 secondary inactive | KCC2 bumet counter 0.037 | KCC2 sec2 inactive | HEK counter1 0.037 | KCC2 ouabain 0.03 | HEK293 Tl flux2 0.014
CC1(C)Cc2nc3oc4c(=O)n(CC(=O)Nc5ccccc5)cnc4c3cc2CO1	none (no result: ROMK mod)
CC1CCC(C(=O)NNC(=O)c2cc(-c3ccco3)[nH]n2)CC1 (stereo unspecified)	KCC2 mod -2.92 | KCC2 secondary inactive | KCC2 bumet counter inactive | KCC2 sec2 inactive | HEK counter1 inconclusive | KCC2 ouabain inconclusive | HEK293 Tl flux2 inactive
O=C(O)CC/C(=C\c1ccc(Cl)c([N+](=O)[O-])c1)c1nc2ccccc2s1	RAM network inh 10.7, KCC2 mod -7.12 | KCC2 secondary inactive | KCC2 bumet counter inactive | KCC2 sec2 inconclusive | HEK counter1 0.00578 | KCC2 ouabain inconclusive | HEK293 Tl flux2 inactive
O=C(Nc1nnc(C2CC2)s1)c1cc(S(=O)(=O)N2CCN(c3ccccc3)CC2)ccc1Cl	none (no result: ROMK mod, S1P3 antag)
CSc1sc(-c2n[nH]c(=S)n2C)c2c1C=CCC2	KCC2 mod 4.34 (no result: RAM network inh) | KCC2 secondary inactive | KCC2 bumet counter 0.0149 | KCC2 sec2 inactive | HEK counter1 0.00926 | KCC2 ouabain inconclusive | HEK293 Tl flux2 inconclusive
Cc1onc(-c2ccccc2)c1C(=O)NC(=S)Nc1sc2c(c1C#N)CCC(C)C2 (stereo unspecified)	KCC2 mod 21 (no result: ROMK mod) | KCC2 secondary inconclusive | KCC2 bumet counter 0.058 | KCC2 sec2 inconclusive | HEK counter1 0.024 | KCC2 ouabain 0.037 | HEK293 Tl flux2 0.025
Cc1ccc(Cl)cc1N(Cc1ccc(C(=O)NCc2cccnc2)cc1)S(=O)(=O)c1ccccc1	none (no result: ROMK mod, KCC2 mod, S1P3 antag)
Cc1cc(NC(=S)NC(=O)c2ccco2)c2ccccc2n1	KCC2 mod 29 | KCC2 secondary inconclusive | KCC2 bumet counter 0.084 | KCC2 sec2 0.066 | HEK counter1 0.056 | KCC2 ouabain 0.071 | HEK293 Tl flux2 0.058
COc1ccc(CN2C3CCCC2CC(NC(=O)Nc2ccccc2C)C3)cc1 (stereo unspecified)	KCC2 mod 2.55 (no result: S1P3 antag) | KCC2 secondary inactive | KCC2 bumet counter inactive | KCC2 sec2 inactive | HEK counter1 inconclusive | KCC2 ouabain inactive | HEK293 Tl flux2 inactive
COCCNC(=O)Cn1nc(C)c([N+](=O)[O-])c1C	none
O=C1/C(=C/c2cccs2)SC(=S)N1NS(=O)(=O)c1ccccc1	KCC2 mod 8.8 (no result: RAM network inh) | KCC2 secondary 0.014 | KCC2 bumet counter 0.029 | KCC2 sec2 inactive | HEK counter1 0.016 | KCC2 ouabain inactive | HEK293 Tl flux2 0.014
N#CCc1nn(-c2ccccc2)c2ncnc(N)c12	none (no result: RAM network inh, ROMK mod)
CCOC(=O)CSC1=C(C#N)C(c2ccccc2OCC)C(C(=O)OCC)C(=O)N1 (stereo unspecified)	none (no result: KCC2 mod)
CC(Oc1ccccc1F)C(=O)NNC(=O)c1cc2ccccc2o1 (stereo unspecified)	none (no result: KCC2 mod) | KCC2 secondary inactive | KCC2 bumet counter 0.028 | KCC2 sec2 inactive | HEK counter1 0.022 | KCC2 ouabain 0.03 | HEK293 Tl flux2 0.016
O=C(Nc1cccnc1)Nc1ccc2c(c1)OCO2	none (no result: KCC2 mod) | KCC2 secondary inactive | KCC2 bumet counter inactive | KCC2 sec2 inactive | HEK counter1 inactive | KCC2 ouabain inactive | HEK293 Tl flux2 inactive
O=C(NNC(=S)Nc1ccccc1C(F)(F)F)c1ccc(Br)o1	none
O=C(O)CC/C(=C\c1ccc(N2CCOCC2)c([N+](=O)[O-])c1)c1nc2ccccc2s1	KCC2 mod -8.46 | KCC2 secondary inactive | KCC2 bumet counter inactive | KCC2 sec2 0.0205 | HEK counter1 inactive | KCC2 ouabain inconclusive | HEK293 Tl flux2 inactive
CCCOc1ccc(C(=O)NC(=S)NNC(=O)c2c(-c3ccccc3)noc2C)cc1	KCC2 mod 62 (no result: RAM network inh, ROMK mod) | KCC2 secondary 0.021 | KCC2 bumet counter 0.065 | KCC2 sec2 inconclusive | HEK counter1 0.045 | KCC2 ouabain 0.04 | HEK293 Tl flux2 0.04
O=C(NC(=S)NCC1CCCO1)c1ccccc1Br (stereo unspecified)	none
CCCc1nn(C)c(C(=O)Nc2cccc(CC)c2)c1Cl	none
CCN1/C(=C\C=C(C(C)=O)C(C)=O)Sc2ccccc21	none (no result: ROMK mod)
CN(C)CCn1c(=S)[nH]c2ncccc2c1=O	none
Cc1ccccc1-c1nnc(SCC(=O)Nc2cccc(C)c2C)o1	KCC2 mod -4.8 (no result: ROMK mod) | KCC2 secondary inactive | KCC2 bumet counter inactive | KCC2 sec2 inactive | HEK counter1 inactive | KCC2 ouabain inactive | HEK293 Tl flux2 inactive
COc1ccc(NC(=O)c2cc3ccccc3o2)cc1	none (no result: ROMK mod)
CCN1C(=O)c2cccc3c(NS(=O)(=O)c4ccc(NC(C)=O)cc4)ccc1c23	none (no result: ROMK mod)
CCN(CC)c1ccc(S(=O)(=O)N2CCOCC2)cc1NC(=O)CNCc1ccccc1	KCC2 mod -5.6 (no result: RAM network inh, ROMK mod) | KCC2 secondary inactive | KCC2 bumet counter inactive | KCC2 sec2 inactive | HEK counter1 inactive | KCC2 ouabain inconclusive | HEK293 Tl flux2 inactive
COc1ccc(C2C(C#N)=C(N)Oc3cc(C)[nH]c(=O)c32)c(OC)c1OC (stereo unspecified)	none (no result: KCC2 mod, S1P3 antag) | KCC2 secondary inactive | KCC2 bumet counter inactive | KCC2 sec2 inactive | HEK counter1 inactive | KCC2 ouabain inactive | HEK293 Tl flux2 inactive
